Inconclusive results are not listed. Where a call stands in place of a potency, no number is given. More than one record can exist for a structure, and the calls need not agree. Activity calls are given as the source filed them. Unless noted, calls follow the shape of the dose curve; as a rule, active = well fitted curve in the direction sought with a large enough effect; inconclusive = small, poorly fitted or top-dose-only effect, or another doubt; inactive = no such curve, though single readings can be large; an effect the other way counts as inactive or inconclusive.
Assays:
[1] = qHTS for Inhibitors of Plasmodium falciparum (DD2) proliferation (AID 504314); also: potency is read from the fitted curve at half-maximal effect;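 as to activity, negative = inhibition: parasite DNA measured by SYBR Green fluorescence after red cell lysis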; settings: P. falciparum Dd2 in erythrocytes, SYBR Green growth, 72 h; series mostly up to 6.11 µM
How it was run: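 SYBR Green growth assay: 72 h compound exposure of infected red cells (2.5% hematocrit, 0.3% parasitemia), then lysis and overnight dye staining, fluorescence 485/535 nm. Values scaled between DMSO and 0.29 uM artemisinin controls.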

[2] = qHTS for Inhibitors of Plasmodium falciparum (GB4) proliferation (AID 504315); also: nearly all actives have a fitted effect of over 50% in size; also: potency is read from the fitted curve at half-maximal effect; settings: P. falciparum GB4 in erythrocytes, SYBR Green DNA, 72 h; series mostly up to 6.7 µM
How it was run: (§1)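 Parasite growth measured as SYBR Green DNA fluorescence (ex 485, em 535 nm) after overnight lysis following 72 h culture at 37 °C, 0.3% parasitemia, 2.5% hematocrit. Values normalized against DMSO and 0.29 uM artemisinin controls, with plate-stack correction.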

[3] = qHTS for Inhibitors of Plasmodium falciparum (7G8) proliferation (AID 504316); also: nearly all actives have a fitted effect of over 65% in size; also: potency is read from the fitted curve at half-maximal effect; settings: P. falciparum 7G8 in erythrocytes, SYBR Green DNA, 72 h; series mostly up to 6.7 µM
How it was run: as §1

[4] = qHTS for Inhibitors of Plasmodium falciparum (CP250) proliferation (AID 504320); also: potency is read from the fitted curve at half-maximal effect; settings: P. falciparum CP250 in erythrocytes, SYBR Green DNA, 72 h; series mostly up to 6.7 µM
How it was run: as §1

[5] = biological target: Atrial natriuretic peptide receptor 1 (Homo sapiens) (UniProt P16066); assay: Natriuretic polypeptide receptor (hNpr1) antagonism - Pilot CMLD screen (AID 1347052; calls by dose curve;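 also: HEK293 cells with hNpr1 stimulated by hNppA peptide at 0.1 nM; cGMP level read as GloSensor luciferase luminescence after agonist stimulation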); settings: HEK293 hNpr1 GloSensor cGMP luminescence, ANP-stimulated; series mostly up to 9.22 µM
Sequence of Atrial natriuretic peptide receptor 1 (Homo sapiens) (P16066 whole entry, looked up): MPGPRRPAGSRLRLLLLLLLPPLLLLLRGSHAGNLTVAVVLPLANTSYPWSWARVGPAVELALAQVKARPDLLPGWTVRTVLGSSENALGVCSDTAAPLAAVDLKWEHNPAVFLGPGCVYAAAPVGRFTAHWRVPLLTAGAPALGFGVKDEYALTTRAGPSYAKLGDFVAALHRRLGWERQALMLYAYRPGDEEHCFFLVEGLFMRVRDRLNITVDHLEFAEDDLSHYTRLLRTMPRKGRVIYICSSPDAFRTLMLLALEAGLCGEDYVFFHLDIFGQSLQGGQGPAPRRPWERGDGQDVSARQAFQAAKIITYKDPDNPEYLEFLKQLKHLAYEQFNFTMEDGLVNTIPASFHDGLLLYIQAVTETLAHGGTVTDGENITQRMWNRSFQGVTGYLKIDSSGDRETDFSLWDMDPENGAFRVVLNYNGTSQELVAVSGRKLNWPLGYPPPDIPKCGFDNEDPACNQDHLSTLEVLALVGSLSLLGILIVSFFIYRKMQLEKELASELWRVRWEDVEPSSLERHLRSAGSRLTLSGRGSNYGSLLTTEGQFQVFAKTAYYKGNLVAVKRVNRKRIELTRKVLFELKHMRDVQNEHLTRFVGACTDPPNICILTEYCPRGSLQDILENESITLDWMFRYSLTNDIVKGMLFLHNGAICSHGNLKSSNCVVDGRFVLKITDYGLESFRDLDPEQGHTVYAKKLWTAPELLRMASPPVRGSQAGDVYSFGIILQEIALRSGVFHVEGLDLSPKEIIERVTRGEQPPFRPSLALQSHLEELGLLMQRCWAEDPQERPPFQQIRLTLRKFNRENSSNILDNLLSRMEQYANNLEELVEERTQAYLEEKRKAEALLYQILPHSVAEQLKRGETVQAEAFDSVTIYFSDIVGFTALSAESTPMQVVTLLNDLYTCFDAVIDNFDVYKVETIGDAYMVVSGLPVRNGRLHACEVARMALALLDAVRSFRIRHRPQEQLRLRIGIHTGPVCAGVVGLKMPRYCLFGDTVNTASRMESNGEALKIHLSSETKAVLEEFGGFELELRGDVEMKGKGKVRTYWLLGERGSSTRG

[6] = qHTS for Inhibitors of Plasmodium falciparum (HB3) proliferation (AID 504318); also: nearly all actives have a fitted effect of over 60% in size; also: potency is read from the fitted curve at half-maximal effect; settings: P. falciparum HB3 in erythrocytes, SYBR Green DNA, 72 h; series mostly up to 7.21 µM
How it was run: as §1

[7] = biological target: Cytochrome P450 3A4 (Homo sapiens) (UniProt P08684); assay: qHTS Assay for Activators of Cytochrome P450 3A4 (AID 885); settings: recombinant CYP3A4, Luciferin-PPXE luminescence, 60 min; series mostly up to 57.1 µM; also: nearly all actives have a fitted effect of over 65% in size
Sequence of Cytochrome P450 3A4 (Homo sapiens) (P08684 whole entry, looked up): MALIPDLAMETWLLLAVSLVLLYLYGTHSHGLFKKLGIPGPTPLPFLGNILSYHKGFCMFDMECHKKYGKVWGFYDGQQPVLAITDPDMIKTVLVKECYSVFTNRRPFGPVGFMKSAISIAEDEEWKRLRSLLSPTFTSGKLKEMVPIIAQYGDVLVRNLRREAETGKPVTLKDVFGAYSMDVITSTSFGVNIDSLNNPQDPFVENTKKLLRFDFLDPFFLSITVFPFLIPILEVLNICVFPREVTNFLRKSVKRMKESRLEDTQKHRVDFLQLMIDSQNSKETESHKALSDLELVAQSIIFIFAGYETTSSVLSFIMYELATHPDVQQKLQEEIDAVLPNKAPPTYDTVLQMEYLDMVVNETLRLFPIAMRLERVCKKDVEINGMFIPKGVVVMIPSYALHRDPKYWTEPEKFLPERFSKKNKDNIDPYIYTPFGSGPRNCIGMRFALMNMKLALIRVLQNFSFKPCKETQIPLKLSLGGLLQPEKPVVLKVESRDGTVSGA
How it was run: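 Luminescent readout of luciferin formed from 25 uM Luciferin-PPXE (KM level) by 20 nM CYP3A4 in 200 mM KPO4, with 60 min NADPH-driven reaction at room temperature after 10 min compound exposure. Ketoconazole (57 uM) defined 100% inhibition.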

SMILES	Potency [1]	Potency [2]	Potency [3]	Potency [4]	Potency [5]	activity, negative = inhibition [1]	Potency [6]	activity change, positive = activation [7]
OC[C@H]1O[C@H](C#Cc2ccccc2)C=C[C@@H]1O	inactive	inactive	inactive	inactive	inactive	–	–	–
CC(C)CON=C1C[C@@H](O)[C@@H](O)[C@@H]2[C@H]3C(=O)N(C[C@@H]4CCCO4)C(=O)[C@@H]3CC[C@@H]12	inactive	inactive	inactive	inactive	inactive	–	–	–
C=CC1=C2C=C(C3CC3)N(C3CCCCC3)C=C2C(=O)C(C)(OC(=O)c2ccco2)C1=O (stereo not drawn)	–	inactive	inactive	inactive	inactive	1.92% [at 1.12 µM] (inactive)	–	–
COC1=C[C@H](C(=O)NCc2ccccn2)[C@H](C)[C@@H](c2ccccc2)CC1=O	inactive	inactive	inactive	inactive	inactive	–	–	–
COC(=O)N1C2CC3(C)CC(=O)CC1(C)C3c1ccccc12 (stereo not drawn)	inactive	inactive	inactive	inactive	inactive	–	–	–
CC(C)CON=C1C[C@@H](O)[C@@H](O)[C@@H]2[C@H]3C(=O)N([C@@H](C)c4ccccc4)C(=O)[C@@H]3CC[C@H]12	inactive	inactive	inactive	inactive	inactive	–	–	–
CC[C@H]1OC(c2ccccc2)[C@H](C)[C@H]2O[C@@H]2[C@@H]1C(=O)OC (stereo partly drawn)	inactive	inactive	inactive	inactive	inactive	–	–	–
COc1cccc2c1C1(CCCCC1)CC2NC(=O)C(F)(F)F (stereo not drawn)	inactive	inactive	inactive	inactive	inactive	–	–	–
CC(C)OCCCN1C=C2C(=O)C(C)(OC(=O)C3CCCC3)C(=O)C=C2C=C1c1ccsc1 (stereo not drawn)	–	inactive	inactive	inactive	inactive	-2.66% [at 1.12 µM] (inactive)	–	–
O[C@@H]1CO[C@@H](C=Cc2ccccc2)[C@H]1OCc1cccc(Br)c1	inactive	inactive	inactive	inactive	inactive	–	–	–
CCOC(=O)[C@@]1([C@@H](NC(=O)OC)c2ccco2)CCCC1=O	inactive	inactive	inactive	inactive	inactive	–	–	–
CCN1C(=NCCOC)N[C@@H](c2ccccc2)[C@H](C(=O)OC)[C@H]1C	inactive	inactive	–	–	inactive	–	inactive	–
COC1=C[C@H](C(=O)NCCOC(C)=O)[C@@]2(C)Cc3ccccc3[C@@H]2CC1=O	inactive	inactive	inactive	inactive	inactive	–	–	–
CCN1C(=O)[C@@H]2[C@H]3[C@H](O)[C@H](O)CC(=NOC[C@@H](O)[C@H]4O[C@@H]5OC(C)(C)O[C@H]5[C@@H]4O)[C@@H]3CC[C@H]2C1=O	inactive	inactive	inactive	inactive	inactive	–	–	–
C[C@H]1COC(=O)[C@H](Cc2ccccc2)NC(=O)[C@@H](C)COC(=O)[C@H](Cc2ccccc2)NC1=O	inactive	inactive	inactive	inactive	inactive	–	–	-42.5% [at 11.4 µM] (inactive)
CCCCC1=CC2=C(c3ccco3)C(=O)C(C)(OC(=O)c3ccc(OC)cc3)C(=O)C2=CN1CCc1ccccn1 (stereo not drawn)	inactive	inactive	inactive	inactive	inactive	–	–	–
COc1cc2c(cc1OC)[C@@H]1O[C@](CCCCN3C(=O)c4ccccc4C3=O)(C2)OC2=C1C(=O)CC(C)(C)C2	753 nM (active)	757 nM (active)	–	–	inactive	–	478 nM (active)	–
CC1(OC(=O)CCc2ccccc2)C(=O)C=C2C=C(C3CC3)OC=C2C1=O (stereo not drawn)	inactive	inactive	–	inactive	inactive	–	inactive	–
C=CCN1C=C2C(=O)C(C)(OC(=O)c3ccco3)C(=O)C(C=C)=C2C=C1C1CC1 (stereo not drawn)	–	inactive	inactive	inactive	inactive	2.08% [at 1.12 µM] (inactive)	–	–
COC(=O)CCCC1=CC2=CC(=O)C(C)(OC(=O)c3cccs3)C(=O)C2=CN1CC(C)C (stereo not drawn)	inactive	inactive	inactive	inactive	inactive	–	–	–
COc1cc(OC)c([C@@H]2O[C@H](CO)[C@@H](O)[C@H](O)[C@@H]2O)c(OC)c1	inactive	inactive	–	inactive	inactive	–	inactive	–
CCCCCCC(=O)Cc1cc(OC)c(OC)cc1C=C(C(C)=O)C(=O)OC	inactive	inactive	inactive	inactive	inactive	–	–	–
COC(=O)NC(C(=O)OC)(C(=O)OC)c1ccccc1	inactive	inactive	–	inactive	inactive	–	inactive	–
C[C@@H]1C=CCCO[C@]12C(=O)N(Cc1ccc(F)cc1)c1ccccc12	inactive	inactive	–	inactive	inactive	–	inactive	–
CCCCCCN1C(=O)CC[C@@]23C1=NC(C(=O)OC)=C(C(=O)OC)[C@@H]2N(Cc1ccccc1)c1ccccc13	inactive	inactive	–	inactive	inactive	–	inactive	–

SMILES	Potency [1]	Potency [2]	Potency [3]	Potency [4]	Potency [5]	activity, negative = inhibition [1]	Potency [6]	activity change, positive = activation [7]
COc1ccc(-c2ccc3c(n2)CCCN3CC(O)CN2CCCc3nc(C)c(C)cc32)cc1 (stereo not drawn)	inactive	inactive	–	inactive	inactive	–	inactive	–
CCN1C(=O)NC(CCc2ccccc2)C(C(C)=O)=C1C (stereo not drawn)	inactive	inactive	inactive	inactive	inactive	–	–	–
C=C(C(=O)OCC)C(=O)c1ccccc1	inactive	inactive	inactive	inactive	inactive	–	–	–
Cc1ccc(C#C[C@@H]2C=C[C@H](Oc3ccc4c(c3)OCO4)[C@@H](CO)O2)c(C)c1	inactive	inactive	inactive	inactive	inactive	–	–	–
C=COCCN1C=C(C(=O)OCC)C(c2ccccc2)NC1=O (stereo not drawn)	inactive	inactive	inactive	inactive	inactive	–	–	–
CCCCS(=O)(=O)N1CCc2nc(-c3ccccc3)c3c(c2C1)CO[C@@H](C)C3	inactive	inactive	inactive	inactive	inactive	–	–	–
COC(=O)[C@H](COC(C)(C)C)NC(=O)O[C@@H]1C(=O)c2ccc(OC)cc2O[C@H]1c1cccc(C(F)(F)F)c1	inactive	inactive	–	inactive	inactive	–	inactive	–
C=CCN1c2ccccc2[C@]23CCC(=O)N(CCOC)C2=NC(C(=O)OC)=C(C(=O)OC)[C@H]13	inactive	inactive	–	–	inactive	–	inactive	–
CC(C)=CCCC(C)=CCON=C1C[C@@H](O)[C@@H](O)[C@@H]2[C@H]3C(=O)N(Cc4ccc5c(c4)OCO5)C(=O)[C@@H]3CC[C@@H]12	inactive	inactive	inactive	inactive	inactive	–	–	–
FC(F)(F)c1cc(NC(=S)NC(c2ccccc2)c2ccccc2)cc(C(F)(F)F)c1	1.34 µM (active) and inactive	1.51 µM (active) and inactive	536 nM (active) and inactive	1.2 µM (active) and inactive	inactive	–	–	–
COC(=O)CCCC1=CC2=C(c3ccccc3)C(=O)C(C)(OC(=O)C3CCCC3)C(=O)C2=CN1Cc1ccc2c(c1)OCO2 (stereo not drawn)	–	inactive	inactive	inactive	inactive	-1.06% [at 1.12 µM] (inactive)	–	–
C=C(C(C)=O)C(O)c1ccc(C(F)(F)F)cc1 (stereo not drawn)	inactive	inactive	–	–	inactive	–	inactive	–
COC(=O)C(C(=O)OC)[C@H]1c2ccccc2[C@@H]2C(=C[C@@H](C)[C@H]3C(=O)N(c4ccccc4)C(=O)[C@H]32)N1C(=O)OC	inactive	inactive	inactive	inactive	inactive	–	–	–
C=CCOC(=O)N[C@H](c1ccco1)C(C(C)=O)C(C)=O	inactive	inactive	–	–	inactive	–	inactive	–
COCCN1C(=O)C2=C(C1=O)C1N(C)c3ccccc3[C@@]13C[C@@H](CO)N=C3N2 (stereo partly drawn)	inactive	inactive	inactive	inactive	inactive	–	–	–
CCCCC1=CC2=C(c3ccco3)C(=O)C(C)(OC(=O)c3ccc(OC)cc3)C(=O)C2=CN1Cc1ccco1 (stereo not drawn)	inactive	inactive	inactive	inactive	inactive	–	–	–
O=C1[C@@H]2[C@H]3[C@H](O)[C@H](O)CC(=NOC[C@@H](O)COCc4ccco4)[C@@H]3CC[C@H]2C(=O)N1C1CCCCC1	inactive	inactive	inactive	inactive	inactive	–	–	–
COC(=O)CCCC1=CC2=CC(=O)C(C)(OC(=O)c3cccs3)C(=O)C2=CN1CCc1c[nH]c2ccccc12 (stereo not drawn)	inactive	inactive	inactive	inactive	inactive	–	–	–
COC(=O)CCC(=O)OC1(C)C(=O)C=C2C=C(C3CC3)N(Cc3ccc(OC)cc3)C=C2C1=O (stereo not drawn)	inactive	inactive	–	inactive	inactive	–	inactive	–
C#CCCCON=C1C[C@@H](O)[C@H](O)[C@H]2[C@@H]3C(=O)N(c4ccc(F)cc4F)C(=O)[C@@H]3CC[C@H]12	inactive	inactive	–	–	inactive	–	inactive	–
CC=CCCN1C=C(C(C)=O)C(c2ccccc2)NC1=O (stereo not drawn)	inactive	inactive	–	–	inactive	–	inactive	–
COC(=O)N[C@@H](c1ccc(Cl)cc1)C(C(C)=O)C(=O)OC (stereo partly drawn)	inactive	inactive	–	inactive	inactive	–	inactive	–
CC(=O)C1=C(C)N(CCC=Cc2ccccc2)C(=O)NC1c1ccccc1 (stereo not drawn)	inactive	inactive	–	inactive	inactive	–	inactive	–
CC(C)=CCN1C(=O)[C@]2(O[C@H](COc3ccccc3)CC3=CCCC32)c2c(Br)cccc21 (stereo partly drawn)	3780 nM (active)	1900 nM (active)	–	–	inactive	–	1900 nM (active)	–

Reference: PubChem BioAssay (NCATS)
